Data reported in publication PMC4336329 (PLoS ONE, 2015).
Hit rate of the full screen: of about 310,000 compounds, about 14,000 (4.5%) showed an effect of 50% or more. The effect is printed as a negative number. The entries come from a sample that favours strong results as a whole.

These compounds were tested against human ether-à-go-go-related gene (hERG) potassium channel (human, UniProt Q12809) (assay: primary screen, population patch clamp on CHO cells stably expressing hERG; higher = less effect of the substance).
Chain of human ether-à-go-go-related gene (hERG) potassium channel (Q12809 whole entry, looked up): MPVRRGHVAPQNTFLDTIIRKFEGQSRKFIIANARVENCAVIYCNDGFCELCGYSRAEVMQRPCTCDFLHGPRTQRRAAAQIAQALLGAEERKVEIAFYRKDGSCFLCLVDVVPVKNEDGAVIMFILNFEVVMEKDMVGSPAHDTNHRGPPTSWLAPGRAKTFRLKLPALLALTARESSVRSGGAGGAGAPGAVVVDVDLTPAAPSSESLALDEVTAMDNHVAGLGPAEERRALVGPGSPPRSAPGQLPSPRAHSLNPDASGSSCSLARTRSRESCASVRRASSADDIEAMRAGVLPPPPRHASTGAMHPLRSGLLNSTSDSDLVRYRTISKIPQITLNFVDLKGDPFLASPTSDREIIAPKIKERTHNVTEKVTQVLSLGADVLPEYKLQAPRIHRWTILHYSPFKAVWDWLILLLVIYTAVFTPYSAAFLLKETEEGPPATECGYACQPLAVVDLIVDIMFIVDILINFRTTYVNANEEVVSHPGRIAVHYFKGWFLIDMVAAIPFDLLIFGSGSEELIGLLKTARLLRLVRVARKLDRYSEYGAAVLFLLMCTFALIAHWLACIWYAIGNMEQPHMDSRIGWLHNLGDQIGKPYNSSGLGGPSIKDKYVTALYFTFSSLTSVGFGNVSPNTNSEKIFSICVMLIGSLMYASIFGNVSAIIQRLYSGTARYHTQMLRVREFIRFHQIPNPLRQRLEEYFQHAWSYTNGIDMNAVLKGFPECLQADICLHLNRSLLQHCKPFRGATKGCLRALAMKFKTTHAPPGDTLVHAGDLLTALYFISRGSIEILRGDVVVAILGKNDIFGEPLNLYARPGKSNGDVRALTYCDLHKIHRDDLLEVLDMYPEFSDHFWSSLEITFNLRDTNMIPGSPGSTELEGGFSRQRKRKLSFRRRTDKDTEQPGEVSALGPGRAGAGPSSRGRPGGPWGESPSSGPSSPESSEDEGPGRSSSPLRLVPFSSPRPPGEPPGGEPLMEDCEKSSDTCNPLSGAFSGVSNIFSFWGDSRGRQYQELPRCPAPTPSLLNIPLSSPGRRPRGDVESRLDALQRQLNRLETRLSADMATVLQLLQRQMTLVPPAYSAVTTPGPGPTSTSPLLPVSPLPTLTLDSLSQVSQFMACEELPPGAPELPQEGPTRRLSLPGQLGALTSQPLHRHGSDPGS
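Also: peak tail current of the secondary pulse compared with the same well before compound.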

SMILES | hERG current change (%, negative = inhibition) at 10uM
CC1CCCN(c2nc(-c3cccnc3)nc3scc(-c4ccccc4)c23)C1 (stereo not shown) | 11.6%
Cc1ccc(S(=O)(=O)NC(CC(=O)NCC2CCCO2)c2ccco2)cc1 (stereo not shown) | 24.9%
Cn1c(=O)c2c(SCc3cccnc3)nc(CC(C)(C)C)nc2n(C)c1=O | -59.6%
OCCC1CN(CCCc2ccccc2)CCN1CCc1ccccc1 (stereo not shown) | -77.2%
CCC1c2ccc(C)n2CCN1C(=O)Nc1ccccc1C(=O)OC (stereo not shown) | 6.11%
O=C(NC(=S)Nc1cc(Cl)ccc1N1CCOCC1)c1ccc(-c2cccc(Cl)c2)o1 | 8.91%
O=C1C(=O)N(CC2CCCO2)C(c2ccco2)/C1=C(/O)c1ccc(F)cc1 (stereo not shown) | -13.4%
COc1ccc(-n2c(-c3ccc(Br)cc3)c[n+]3c2CCC3)cc1.[Br-] | -56%
CCc1c(O)nc(SCC(N)=O)n(-c2ccccc2F)c1=O | 7.56%
Cc1ccc(NC(=S)N(CCCN(C)C)Cc2cc3cc4c(cc3[nH]c2=O)OCO4)cc1 | -41.7%
N#Cc1ccccc1Oc1ccc(S(=O)(=O)N2CCCCC2)cn1 | -79.6%
CCOC(=O)c1c(NC(=O)CSc2nnc(-c3ccccc3)o2)sc(C(C)=O)c1C | 5.01%
CC(=O)c1ccc(-c2ccc(C(=O)NC3CC(C)(C)NC(C)(C)C3)o2)cc1 | -122%
O=C(N/N=C/c1cc([N+](=O)[O-])ccc1Cl)c1cc(-c2ccccc2)nc2ccccc12 | 7.64%
O=C(Nc1ccc(N2CCCCC2)cc1)c1cccnc1 | 4.6%
CN(C)c1ccc(/C=N/NC(=O)c2ccccc2)cc1 | 10.9%
CCc1ccccc1NC(=O)CN1CCC(NC(=O)COC)CC1.Cl | 13.4%
C=CCn1c(SCC(=O)Nc2cc(C)on2)nc2sc3c(c2c1=O)CCCC3 | -4%
CCc1cccc(NC(=O)c2ccc3c(=O)n4c(nc3c2)CCCCC4)c1 | -76.6%
CC(=O)c1ccc(N2CCN(C(=O)c3cccs3)CC2)c(F)c1 | -28.3%
CCOC(=O)c1c(C)[nH]c(C=O)c1Cc1cccc(Cl)c1 | 6.47%

SMILES | hERG current change (%, negative = inhibition) at 10uM
O=C(NCc1ccccc1)NS(=O)(=O)c1ccccc1Cl | -4.3%
Cc1ccc(NC(=O)OCc2cncs2)cc1 | 2.29%
OCCC1CN(Cc2cnc(-c3ccccc3)s2)CCN1C1CCCCC1 (stereo not shown) | -51.4%
COc1cc(NC(=O)CSc2nc(=O)n(CCN3CCOCC3)c3c2CCCC3)cc(OC)c1 | -23.3%
COc1ccc(S(=O)(=O)N2CCC(C(=O)NCCC(=O)NCc3cccc(OC)c3)CC2)cc1 | -4.05%
CCOc1cccc(OCCNC2CCCC2)c1.O=C(O)C(=O)O | 5.28%
O=C(CSc1nc2c(c(=O)n1-c1ccc(Cl)cc1)SCC2)N1CCCC1 | -17.4%
CCOC(=O)c1cc(-c2ccccc2)nn1CC1CC(c2ccc(Cl)cc2)=NO1 (stereo not shown) | -16.2%
CC(=O)n1cc([C@H]2C=C(C(=O)N3CCN(Cc4ccc5c(c4)OCO5)CC3)O[C@@H](OCCCCO)C2)c2ccccc21 | -32.7%
O=C(NCCc1cccc(C(F)(F)F)c1)C1CCC(=O)N(CCc2cccc(F)c2)C1 (stereo not shown) | -56.8%
CCCN1C2CCCC1CC(NC(=O)c1ccccc1F)C2 (stereo not shown) | -21.7%
Cc1cc(C(=O)NC2CCCc3c2cnn3-c2ccc(C)c(C)c2)no1 (stereo not shown) | -42.9%
COc1ccc(N2CC(C(=O)Nc3ccc(F)cc3F)CC2=O)cc1 (stereo not shown) | -0.618%
COc1ccc(C(c2nnnn2CCc2ccccc2)N2CCN(C3CCCC3)CC2)cc1.Cl (stereo not shown) | -68%
CCOC(=O)c1ccc(NC(=O)NS(=O)(=O)c2ccc(C)cc2)cc1 | 10.9%
O=[N+]([O-])c1ccc(N2CCNCC2)cc1NCC1CCCO1 (stereo not shown) | -22.1%
Cc1ccccc1NC(=S)N(CCN1CCCCCC1)Cc1cccs1 | -39.5%
Fc1cccc(NCc2ccoc2)c1 | -7.89%
COc1ccc(Cl)cc1N1CCN(CCNC(=O)Nc2ccccc2C)CC1 | -40.1%
CN1CCN(C(=O)/C=C\c2ccc(Cl)cc2)CC1 | -41%
CCOC(=O)c1c(N)c2cc([N+](=O)[O-])ccc2n1C | 18.1%

SMILES | hERG current change (%, negative = inhibition) at 10uM
CCOC(=O)CSCC(=O)Nc1cc(C)ccc1C | 0.851%
CC(=O)c1cccc(NC(=O)c2ccc(-c3ccccc3[N+](=O)[O-])o2)c1 | -17.4%
Cc1ccc2[nH]c3c(=O)n(CC(=O)Nc4ccccc4N4CCN(C)CC4)ncc3c2c1 | -5.73%
O=C(NCC(c1ccco1)N1CCc2ccccc2C1)c1ccccc1 (stereo not shown) | -19%
Cc1cc(Cn2nc(C(=O)NCc3cccc(Br)c3)cc2-c2ccccc2)on1 | -20.3%
CCCn1ncc(CN2CCC(N3CCC(C(=O)N4CCOCC4)CC3)CC2)c1C | 14.4%
O=C(CCc1ccccc1)NNC(=O)C1CCCCC1 | -2.12%
COc1ccc(OCC(O)CNC(=O)c2ccc(OC)cc2)cc1 (stereo not shown) | 14.9%
CCc1nc(SCc2cccnc2)c2c(=O)n(C)c(=O)n(C)c2n1 | -10.7%
Cc1ccc2[nH]c(=O)c(CNS(=O)(=O)c3ccccc3)c(-c3ccccc3)c2c1 | 16.2%
c1ccc(COc2ccc(OCCn3cncn3)cc2)cc1 | 4.65%
COc1ccc(CN2CCN(CC(=O)Nc3ccccc3C(=O)NC3CC3)CC2)cc1F | -91.3%
O=C1c2cccc3c(N4CCCCC4)ccc(c23)C(=O)N1c1cccc(O)c1 | 32.6%
CC(=O)Nc1nc2ccccc2n1CCN1CCOCC1 | 0.217%
COCCNC(=S)Nc1ccc2nc(N3CCCC3)cc(C)c2c1 | -71.6%
COc1cccc(-c2nn(-c3ccccc3)cc2/C=C(\C#N)C(=O)NCCCn2ccnc2)c1 | -38.8%
COc1ccc(C(=O)N2CCN(Cc3ccccc3[N+](=O)[O-])CC2)cc1.O=C(O)C(=O)O | -58.9%
Cc1ccc(C(=O)NCC(c2ccco2)N2CCc3ccccc3C2)cc1C (stereo not shown) | -5.02%
CCN1CCN(c2ccc(S(=O)(=O)N3CCCCC3)cc2NC(=O)c2cccc(Cl)c2)CC1 | -34.6%
CCOCc1nnc(NC(=O)CSc2ccc(C)cc2)s1 | 6.61%
CCCn1c2ccccc2c2cnn(CC(=O)NCCCOC)c(=O)c21 | -1.43%

SMILES | hERG current change (%, negative = inhibition) at 10uM
CCOc1ccc(C(CC(=O)O)NS(=O)(=O)c2ccc(C)cc2)cc1OC (stereo not shown) | 10.3%
COc1ccccc1-n1ccnc1SCC(=O)NC(C)(C)C | 13.3%
OCC1(Cc2ccccc2)CCCN(Cc2c[nH]c3ccccc23)C1 (stereo not shown) | -27%
O=C(CN1C(=O)C2CC=C(Cl)CC2C1=O)Nc1ccc(C(=O)O)cc1 (stereo not shown) | 3.39%
O=C(/C=C/c1ccc(OCc2c(F)cccc2Cl)cc1)N1CCOCC1 | -30.1%
O=C(c1ccc(Cl)cc1)c1ccc(OCC(O)CN2CCOCC2)cc1 (stereo not shown) | -19.7%
Cc1onc(-c2c(F)cccc2Cl)c1C(=O)N(C)C1CCCCC1 | 2.65%
Cc1cc(Cc2ccc([N+](=O)[O-])cc2)c(C)cn1 | -57.8%
Cc1ccc(-c2nnn(CC(=O)N(c3ccccc3F)C(CC(C)C)C(=O)NCC3CCCO3)n2)cc1 (stereo not shown) | -13%
O=C1CN(S(=O)(=O)c2cccc(Cl)c2Cl)c2ccccc2N1 | 3.58%
Cc1ccc(NC(=O)CC2C(=O)NCCN2C(=O)c2ccc(F)cc2)cc1 (stereo not shown) | -26.3%
Cc1ccc2nc(N/N=C/c3ccco3)cc(C)c2c1 | -64.3%
O=C(CN1C(=O)NC2(CCCCCC2)C1=O)N1CCN(c2ccccc2)CC1 | -2.9%
CN(Cc1ccccc1)C(=O)c1nc[nH]c1C(=O)N1CCN(C(=O)OC(C)(C)C)CC1 | 11.2%
COc1ccc(C(=O)C2CCN(C(=S)Nc3ccc(F)cc3)CC2)cc1 | -46.9%
CCN(CC(=O)NCc1ccc(F)cc1)C(=O)c1cccnc1SC | -62.9%
Clc1ccc(C(c2ccccc2)N2CCNCC2)cc1 (stereo not shown) | -22.7%
COc1cc(OC)c(C2Nc3cccc4cccc(c34)N2)c(OC)c1 | 6.67%
Cc1ccc(S(=O)(=O)CC(=O)N2CCN(c3cccc(C(F)(F)F)c3)CC2)cc1 | -50.4%
